Screening results (PubChem BioAssay)
Hits are enriched below; roughly 2.9% of the tested compounds scored in any of these assays.
PfG6PD inh = PfG6PD (Plasmodium falciparum) enzyme inhibition; 350,000 compounds, 0.78% hits; inhibition, % at 20 µM; AID 504690; PfGluPho enzyme, NADPH resazurin-diaphorase fluorescence;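 active = inhibition reaching at least a set limit at 20 µM in the primary screen, cut at about 59% in these data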;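 also: 0% = DMSO wells with substrate and 100% = DMSO wells lacking glucose-6-phosphate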
APOBEC3A inh = inhibitors of human APOBEC3A DNA deaminase; P31941; recombinant A3A, FAM/TAMRA ssDNA deamination fluorescence; inhibition, % at 20 µM; 330,000 compounds, 0.41% hits; AID 493011;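 active = at least 40% inhibition at 20 µM here, with at most 30% in a related deaminase screen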;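 also: plate controls were A3A with DMSO for no effect and wells lacking A3A enzyme for full effect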
Target sequence (P31941 whole entry, looked up): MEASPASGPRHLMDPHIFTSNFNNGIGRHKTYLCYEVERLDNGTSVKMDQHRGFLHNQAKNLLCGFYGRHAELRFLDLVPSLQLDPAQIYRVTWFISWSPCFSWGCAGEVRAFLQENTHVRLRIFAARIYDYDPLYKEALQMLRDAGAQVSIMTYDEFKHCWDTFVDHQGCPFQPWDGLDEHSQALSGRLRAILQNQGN
NadD inh = inhibitors of Staphylococcus aureus NadD; purified NadD enzyme, colorimetric absorbance read-out; inhibition, % at 20 µM; 360,000 compounds, 0.78% hits; AID 602399; in the data active = inhibition above about 26%
H9c2 TAG inh = triacylglycerol accumulation inhibition; AID 651582; inhibition, % at 12.5 µM; H9c2 cells, Nile Red lipid (TAG) fluorescence; cells loaded with 200 µM oleic acid; 230,000 compounds, 0.66% hits;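 active = pattern-corrected inhibition of lipid staining of at least 50% with the nuclear-stain viability signal not falling by more than 50%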;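 also: 0% = DMSO wells and 100% = triacsin C control wells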
Cardio protect = myocardial damage modulation in H9c2 cells. protection from H2O2 cell death, % at 20 µM. H9c2 cardiomyocytes, H2O2 injury protection, ATPLite, 2 h. 360,000 compounds, 0.63% hits;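 active = compounds giving at least 50% protection of heart cells from peroxide-induced death in the single-dose screen, raw or plate-pattern-corrected value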;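 also: 0% = DMSO wells with peroxide and 100% = DMSO wells without peroxide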
APOBEC3G inh = APOBEC3G (human) deaminase inhibition. Q9HC16. recombinant A3G, ssDNA deamination FAM/TAMRA fluorescence. inhibition, % at 20 µM. 330,000 compounds, 0.28% hits. AID 493012;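 active = inhibition of at least 40% at 20 µM, with no more than 30% in the related APOBEC3A deaminase screen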;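 also: plate controls were DMSO wells with A3G for no effect and wells lacking A3G enzyme for full effect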
Target sequence (Q9HC16 whole entry, looked up): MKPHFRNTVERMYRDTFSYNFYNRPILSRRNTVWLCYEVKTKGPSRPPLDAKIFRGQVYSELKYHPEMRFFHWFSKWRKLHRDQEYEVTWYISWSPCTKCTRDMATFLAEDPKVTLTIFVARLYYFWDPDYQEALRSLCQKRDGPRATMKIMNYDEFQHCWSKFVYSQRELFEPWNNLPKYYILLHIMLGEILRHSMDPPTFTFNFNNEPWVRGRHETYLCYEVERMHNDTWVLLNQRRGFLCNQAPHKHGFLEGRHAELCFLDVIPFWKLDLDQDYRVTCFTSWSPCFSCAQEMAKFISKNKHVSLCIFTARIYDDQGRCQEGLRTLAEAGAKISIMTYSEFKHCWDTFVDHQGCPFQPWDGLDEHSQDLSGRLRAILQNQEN
NadD conf = NadD (S. aureus) inhibition, single concentration confirmation; shares compounds with NadD inh; inhibition, % at 20 µM; purified S. aureus NadD, colorimetric enzyme assay; 2,000 compounds, 13% hits; AID 624309; in the data active = inhibition mostly above about 42%, no sharp cut-off; inactive = mostly below about 42%
Numbers without * were called inactive.

COc1cc(C#Cc2c(-c3cncn3C)n(C)c3ccc(-c4cnc(OC)nc4)cc23)cc(OC)c1 was read as PfG6PD inh 6.7, APOBEC3A inh -2.7, NadD inh 30.0*, H9c2 TAG inh 40.9, Cardio protect 19.7, APOBEC3G inh -9.7 and NadD conf 13.5.
Screening Cc1ccc2nc(/C(C#N)=C\c3ccc(Oc4ccc(C(F)(F)F)cc4[N+](=O)[O-])cc3)[nH]c2c1 returned PfG6PD inh -4.0, APOBEC3A inh -1.9, NadD inh 32.7*, Cardio protect -14.9, APOBEC3G inh -3.9 and NadD conf 4.5.
Screening O=C(c1ccc2c(c1)OCO2)N1CCC2(CC1)Oc1ccc(F)cc1C(=O)C21CC(c2ccccc2)=NO1 (stereo unspecified) returned PfG6PD inh -2.8, APOBEC3A inh 3.8, NadD inh 9.1, H9c2 TAG inh -2.4, Cardio protect 16.3 and APOBEC3G inh 3.7.
`Cc1cc(OCC(=O)Nc2ccc(N3CCCC3)cc2)cc(C)c1Cl` gave PfG6PD inh 8.9, APOBEC3A inh -2.6, NadD inh 42.8*, H9c2 TAG inh 2.2, Cardio protect -4.8, APOBEC3G inh -5.8 and NadD conf 18.1.
For COc1cc(/C=N/n2c(-c3ccccc3)n[nH]c2=S)cc(OC)c1OC the results were PfG6PD inh 17.6, APOBEC3A inh -0.4, NadD inh -2.5, H9c2 TAG inh 15.1, Cardio protect -3.0 and APOBEC3G inh 28.0.
For C[C@@H]1CN([C@H](C)CO)C(=O)c2cc(NC(=O)c3ccncc3)ccc2O[C@@H]1CN(C)C(=O)Nc1ccccc1 the results were PfG6PD inh 37.0, APOBEC3A inh 0.1, NadD inh 61.2*, H9c2 TAG inh -1.5, Cardio protect -0.3, APOBEC3G inh -4.4 and NadD conf 47.0*.
For O=C1CN(c2nc(-c3ccccc3)c3cc(Cl)ccc3n2)c2ccccc2N1 the results were PfG6PD inh -10.6, APOBEC3A inh 3.5, NadD inh -2.2, Cardio protect -1.8 and APOBEC3G inh -1.1.
c1ccc(-c2cc(-c3nn4c(-c5ccco5)nnc4s3)c3ccccc3n2)cc1 was read as PfG6PD inh 20.4, APOBEC3A inh 12.4, NadD inh 46.6*, Cardio protect 43.1, APOBEC3G inh -4.7 and NadD conf 15.2.
For Cc1cc(=O)[nH]c(Nc2ccccc2C)n1 the results were PfG6PD inh -2.8, APOBEC3A inh -5.0, NadD inh -3.4, Cardio protect 4.9 and APOBEC3G inh -7.7.
Screening Cc1ccccc1NC(=O)CSc1nnc(NC(=O)C2CC2)s1 returned PfG6PD inh -14.9, APOBEC3A inh 1.1, NadD inh -1.1, Cardio protect 8.6 and APOBEC3G inh -3.0.
`COc1cccc(NC(=S)NN=C2CCCCCC2)c1` gave PfG6PD inh -1.9, APOBEC3A inh -1.6, NadD inh -2.6, Cardio protect 3.4 and APOBEC3G inh -7.7.
`O=C1CCCN1CCCNc1nc2c(S(=O)(=O)c3ccccc3)nnn2c2ccc(Cl)cc12` gave PfG6PD inh 0.6, APOBEC3A inh -3.7, NadD inh -1.1, Cardio protect 11.6 and APOBEC3G inh -2.6.
CC(=O)c1ccc(Nc2nc(C(N)CCc3ccccc3)cs2)cc1 (stereo unspecified) was read as NadD inh 2.0, H9c2 TAG inh 32.8 and Cardio protect -6.9.
CCCCC1=CC2=CC(=O)C(C)(OC(=O)C3CCCC3)C(=O)C2=CO1 (stereo unspecified) was read as PfG6PD inh 9.9, APOBEC3A inh -0.9, NadD inh 53.0*, H9c2 TAG inh 8.7, Cardio protect 2.7, APOBEC3G inh -9.0 and NadD conf 29.4.
`Cc1cc2cc(CNC(=O)Nc3ccccc3)ccc2[nH]1` gave PfG6PD inh 10.1, APOBEC3A inh 3.6, NadD inh 49.2*, H9c2 TAG inh -1.5, Cardio protect 0.8, APOBEC3G inh -3.3 and NadD conf -4.6.
CCOc1cc(/C=N/NC(=O)CNc2ccc(C)cc2)ccc1OC(=O)c1ccccc1 was read as PfG6PD inh 1.3, APOBEC3A inh 8.7, NadD inh 32.5*, Cardio protect 1.6, APOBEC3G inh -0.5 and NadD conf 12.5.
Screening N#C/C(=C/c1ccc(-c2ccc([N+](=O)[O-])cc2)o1)C(=O)Nc1nc(-c2cccs2)cs1 returned PfG6PD inh -17.6, NadD inh 48.3*, H9c2 TAG inh -0.5, Cardio protect 0.0 and NadD conf 6.0.
Screening Cc1cc(=O)oc2cc(OCC(=O)Nc3ccc4[nH]c(=O)[nH]c4c3)ccc12 returned PfG6PD inh 3.9, APOBEC3A inh -1.3, NadD inh -2.4, H9c2 TAG inh -8.2, Cardio protect 7.7 and APOBEC3G inh -8.3.
Screening CCOc1ccc(-c2csc(/C(C#N)=C\c3ccc(O)c([N+](=O)[O-])c3)n2)cc1 returned PfG6PD inh -4.0, APOBEC3A inh 0.2, NadD inh 48.1*, Cardio protect -7.7, APOBEC3G inh -1.1 and NadD conf 15.7.
Screening CC(C)(C)C1CCC(OC(=O)CN2CCOCC2)CC1 (stereo unspecified) returned PfG6PD inh -11.1, APOBEC3A inh 0.5, NadD inh -0.6, H9c2 TAG inh -8.7, Cardio protect -4.0 and APOBEC3G inh -1.9.
`CCOc1ccc(N=Nc2c(=O)[nH]n3c(=O)c4c([nH]c23)CCCC4)cc1` gave PfG6PD inh -24.9, APOBEC3A inh 3.2, NadD inh 31.7*, Cardio protect 12.2, APOBEC3G inh 1.6 and NadD conf 23.5.
`O=C(Nc1ccc(F)cc1)c1nc2c(nnn2Cc2cccc3ccccc23)c(=O)[nH]1` gave PfG6PD inh -17.1, APOBEC3A inh 5.5, NadD inh 32.9*, H9c2 TAG inh 0.7, Cardio protect -4.8, APOBEC3G inh 0.0 and NadD conf 19.5.
For CN(C)CCNc1cccc2sc3ccc(O)cc3c(=O)c12 the results were NadD inh -2.4 and Cardio protect 6.8.
`C/C(=N\Nc1nc(-c2cc(C)ccc2C)cs1)c1cc2c(ccc3ccccc32)oc1=O` gave PfG6PD inh -7.5, NadD inh 48.4*, Cardio protect -3.1 and NadD conf 3.6.
For C#CCN(C[C@H]1[C@H](OC(=O)NCC2CCCCC2)[C@H](OC(=O)NCC2CCCCC2)C[C@H]2C(=O)N(c3ccccc3)C(=O)[C@@H]12)S(=O)(=O)c1ccc(C)cc1 the results were PfG6PD inh -10.2, NadD inh 36.6*, H9c2 TAG inh -20.3, Cardio protect 0.7 and NadD conf 20.9.
Screening COCCN1Cc2cccc(C(=O)Nc3ccc(-c4nc5ccccc5[nH]4)cc3)c2C1=O returned PfG6PD inh -16.9, APOBEC3A inh 0.9, NadD inh -3.4, Cardio protect 0.5 and APOBEC3G inh -2.7.
